Hit rate of the full screen: of about 69,000 compounds, about 8,600 (12%) showed an effect of 50% or more. The sample as a whole holds a higher share of strong results than the screen did.
The molecules below were run on Plasmodium berghei (assay: Screen against P. berghei liver stage (PbLuc), transformed with Luciferase, at 10uM). Conditions: tested at 10 uM.
Format: functional, HepG2

Row | Structure (SMILES) | INHIBITION
1 | CO[C@@]1(C)C[C@@H](O)C12CCN(C(=O)CCn1c(C)cccc1=O)CC2 | 46.4%
2 | CC(=O)N1CCC(NC(=O)CN2CCCc3c(F)ccc(C)c32)CC1 | 9.16%
3 | Cc1cc(C(=O)N2CCN(c3ccncc3Cl)CC2)n(C)n1 | 10.3%
4 | Cn1ccnc1CN1CCOC(Cn2cccn2)C1 (stereo not given) | 7.08%
5 | CC(=O)Cc1c(C)nn(-c2cncc(C(N)=O)c2)c1C | -27.5%
6 | CC(=O)N1N=C(c2cccs2)OC1C(=O)Nc1ccc(C)cc1 (stereo not given) | -25.1%
7 | O=C1CC(C(=O)NCCN2CCOC2=O)c2cc(F)ccc2N1 (stereo not given) | 36.4%
8 | CCOC(CC)C(=O)NCCC(=O)N1CCN(c2ncccn2)CC1 (stereo not given) | -18.2%
9 | NC(=O)c1ccc(NC2CCOC3(CCCC3)C2)nn1 (stereo not given) | 7.18%
10 | COc1cc2c(cc1CN1CCc3sccc3C1C)OCCO2 (stereo not given) | 40.6%
11 | COc1ccccc1CN1C(=O)O[C@@H]2CN(C(C)C)C[C@@H]21 | 79.5%
12 | CC(CCNC(=O)N1CCC1)N(C)C(=O)OC(C)(C)C (stereo not given) | 8.18%
13 | CN(Cc1csc(-c2cccs2)n1)Cc1cccnc1N | 55.9%
14 | COc1cc(CNCC(O)c2ccccc2)cc2c1OCO2 (stereo not given) | -54.6%
15 | O=C(NCc1ccc(-n2cncn2)nc1)c1cc(Cl)c2c(c1)OCCO2 | 9.54%
16 | COc1cc(OC)c(C2Nc3cc(Cl)ccc3C3=NCCN32)cc1OC (stereo not given) | 73.9%
17 | Cc1ccc2nnc(C(=O)NCC3CCCC3)nc2c1 | -4.01%
18 | COCc1cc(N2CCN(c3ccc(Cl)cn3)CC2)n2nccc2n1 | 54.5%
19 | Cn1cc(C(=O)N[C@@H]2CN(Cc3ccoc3)[C@@H]3CCCO[C@@H]32)cn1 | 35.8%
20 | CCOCc1nnc(NCc2cccnc2)o1 | -0.897%
21 | COCCOCC(=O)NCc1ccc(N(C)C)nc1 | 26.1%
22 | CC1CN(Cc2noc(C3CC3)n2)CCN1Cc1noc(C2CC2)n1 (stereo not given) | 33.8%
23 | Cc1cc(C(=O)N2CCCC(C(=O)c3cccs3)C2)c(=O)[nH]c1C (stereo not given) | 33.3%
24 | O[C@@H]1CCN(CC2CC2)[C@H]1Cc1ccccc1 | -14.4%

Row | Structure (SMILES) | INHIBITION
25 | CN1C(=O)CC(c2cnn(C)c2)C12CCN(C(=O)c1ccc[nH]1)CC2 (stereo not given) | 37.8%
26 | Fc1ccc(N2CCCN(c3ccc(Cn4ccnc4)cn3)CC2)cc1 | 92.8%
27 | COc1ncccc1CN1CCn2c(Cn3cncn3)cnc2C1 | 7.96%
28 | CN1CCC(N(C)CCC(=O)N2CCC(Cc3ccc(F)cc3)CC2)C1 (stereo not given) | 66.4%
29 | COC1CCN(C(=O)Nc2ccccc2)CC(=O)N(C)c2ccccc21 (stereo not given) | 55.5%
30 | CCN(CC)c1ccc(CNC(=O)N2CCC(C#N)CC2)cc1 | 2.91%
31 | Cc1nccn1-c1ccc(NS(=O)(=O)c2cccnc2)cn1 | 6.94%
32 | COc1ccc(-n2ccc(C(=O)N3CCN(C)CC3C)n2)cc1 (stereo not given) | 20.9%
33 | Cc1c(C(=O)N(CCN(C)C)Cc2ccccn2)oc2ccccc12 | 63.7%
34 | N#Cc1ccccc1N1CC2(CCCCN2CC2CC2)CC1=O (stereo not given) | 15.3%
35 | O=C(c1ccccn1)N1CCc2ncnc(N3CCOCC3)c2CC1 | -64.5%
36 | CNS(=O)(=O)c1cc(C(=O)NC2COc3ccccc32)cc(C)c1C (stereo not given) | 18.4%
37 | Cc1nc(Nc2ncccn2)cc(C2CCCN2C2CCOCC2)n1 (stereo not given) | 15.4%
38 | c1ccc(-n2cc(CNCC3CCCN3c3cccnn3)cn2)cc1 (stereo not given) | 41.5%
39 | Cc1noc(C(C)N2CCN(Cc3noc(C4CC4)n3)CC2)n1 (stereo not given) | 37.4%
40 | CN(C)CCNC(=O)Cc1cccc(I)c1 | 1.75%
41 | NCc1ccnc(Oc2ccc(F)cc2)c1 | 82.9%
42 | O=C(Nc1ccc(Cl)cn1)c1cncc(C2CCNCC2)n1 | -10.4%
43 | Cc1ccc(C(=O)CN(C2=NCCCCC2)c2ccccc2)cc1 | 44.1%
44 | O=C(c1ccncc1)N1CC[C@@H]2[C@@H](CC1)OCCN2c1cccnc1 | 12.1%
45 | CNC(=O)c1ccc(CN(C)c2ccc(C(F)(F)F)cn2)cc1 | 58.3%
46 | Cc1ccccc1C1CCN(CCn2cc(-c3cccc(O)c3)nn2)C1 (stereo not given) | 59.3%
47 | Cc1ccc(OCCN2CCCC(c3cc(C(N)=O)[nH]n3)C2)cc1 (stereo not given) | 15.3%
48 | Cc1nc(C(C)NC(=O)c2cn(C/C=C/c3ccccc3)nn2)n[nH]1 (stereo not given) | 29.1%

Row | Structure (SMILES) | INHIBITION
49 | Cc1nn(C)c(C)c1S(=O)(=O)N1CC[C@H]2O[C@@H](C)C[C@H]2C1 | 17.4%
50 | N#Cc1cccc(N2CCCC3(CCC(=O)N(C4CCCC4)C3)C2)n1 (stereo not given) | 18.9%
51 | c1ccc(C(CC2CN(Cc3c[nH]cn3)CCO2)c2ccccc2)cc1 (stereo not given) | 72.1%
52 | CCC1CN(CC(=O)NCC(C)C)CCO1 (stereo not given) | 30.9%
53 | Cc1ccc(N2CCO[C@H]3CN(Cc4cccnc4)C[C@H]32)nn1 | -12%
54 | CO[C@@H]1CCN(Cc2ccoc2)[C@H]1Cc1ccccc1 | 29.5%
55 | O=C1NCCN(C(=O)c2cn3ccsc3n2)C1Cc1ccccc1 (stereo not given) | 54.5%
56 | O=C(NCC1CCS(=O)(=O)C1)N(Cc1ccccn1)C1CC1 (stereo not given) | 4.1%
57 | C1CN(c2nc3c(c(NC4CC4)n2)CN(CC2CCOC2)CC3)CCO1 (stereo not given) | -39.4%
58 | COCC1(Nc2nc(C)nc3c2cnn3C)CCCC1 | 81.6%
59 | CC(C)N1CCN(C(=O)C(C)n2cncn2)CC1 (stereo not given) | 19.6%
60 | CN1C(=O)CC(c2ccccc2)C12CCN(CC1CCOCC1)CC2 (stereo not given) | -7.28%
61 | Cc1c[nH]nc1C1CCCN(C(=O)c2c(C)noc2C)C1 (stereo not given) | 23.4%
62 | Cc1nc(CO[C@H]2CN(Cc3cccs3)[C@@H]3COC[C@H]23)cs1 | 18.2%
63 | Cc1nn(CC(=O)O)c(C)c1NS(=O)(=O)c1cccc2ccccc12 | 2.97%
64 | CC(=O)Nc1cc(C(C)(C)C)sc1C#N | -52.4%
65 | COc1ccc(C2CC(=O)NCc3nc(N(C)C)sc32)c(O)c1 (stereo not given) | 36.6%
66 | O=C(NCCCN1CCOCC1)c1ccc(-c2ccccc2)[nH]c1=O | 41.4%
67 | COCCN1CCN(C=C2NN=C(c3occc3C)O2)CC1 | 43.4%
68 | O=C1Nc2ccccc2C12CCCN(Cc1ccncc1)C2 (stereo not given) | 16.6%
69 | O=C(C1CCC1)N1C[C@@H]2CN(c3ccccc3)C(=O)[C@@H]2C1 | 46.9%
70 | CC(C)(C)c1ncc(C(=O)NCCNC(=O)c2ccc(O)cc2)s1 | 29.2%

Source: ChEMBL document CHEMBL4513216, “Probing the Open Global Health Chemical Diversity Library for Multistage-Active Starting Points for Next-Generation Antimalarials” (ACS Infect Dis, 2020)
